# Results reported in PubChem BioAssay (NCATS).
# Records with an inconclusive call do not appear. A call without a number means that no potency is given here. Active and inactive are the calls of the source. Unless noted, the call rests on the fitted dose curve; in most records, active means well fitted curve in the direction sought with a large enough effect; inconclusive means small, poorly fitted or top-dose-only effect, or another doubt; inactive means no such curve, though single readings can be large; an effect the other way counts as inactive or inconclusive.
# Legend:
# [1] = biological target: Rap guanine nucleotide exchange factor 3 (Homo sapiens) (UniProt O95398); experiment: Confirmatory qHTS for agonist of cAMP-regulated guanine nucleotide exchange factor 3 (EPAC1) (AID 1645881); further: nearly all actives have a fitted effect of over 75% in size; further: potency means the concentration at half of the fitted maximal effect;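 on activation: EPAC1 catalysed release of BODIPY-GDP from Rap1B seen as fluorescence loss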
# [2] = biological target: Rap guanine nucleotide exchange factor 4 (Homo sapiens) (UniProt Q8WZA2); experiment: Confirmatory qHTS for agonist of cAMP-regulated guanine nucleotide exchange factor 4 (EPAC2) (AID 1645884);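 further: nucleotide exchange releases bodipy-GDP from Rap1 and this lowers its fluorescence; nearly all actives have a fitted effect of over 65% in size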; further: potency means the concentration at half of the fitted maximal effect
# [3] = biological target: Rap guanine nucleotide exchange factor 4 (Homo sapiens) (UniProt Q8WZA2); experiment: Confirmatory qHTS for antagonist of cAMP-regulated guanine nucleotide exchange factor 4 (EPAC2) (AID 1645885); further: nearly all actives have a fitted effect of over 25% in size; further: potency means the concentration at half of the fitted maximal effect
# [4] = biological target: Rap guanine nucleotide exchange factor 3 (Homo sapiens) (UniProt O95398); experiment: Counterscreen qHTS for antagonist of cAMP-regulated guanine nucleotide exchange factor 3 (EPAC1) (AID 1645888);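 further: fluorescence loss as bound BODIPY-GDP is released from Rap1B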
# Method in brief: (§1)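 Measured: fluorescence of BODIPY-GDP bound to Rap1B, which falls as exchange proceeds. Conditions include 50 uM competing GDP, 5 and 30 min reads, and a later cAMP challenge for antagonist detection.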
# [5] = biological target: Rap guanine nucleotide exchange factor 3 (Homo sapiens) (UniProt O95398); experiment: Counterscreen qHTS for agonist of cAMP-regulated guanine nucleotide exchange factor 3 (EPAC1) (AID 1645889); further: nearly all actives have a fitted effect of over 40% in size; further: potency means the concentration at half of the fitted maximal effect
# Method in brief: as §1
# [6] = biological target: Bile acid receptor (Homo sapiens) (UniProt Q96RI1); experiment: qHTS assay for small molecule antagonists of farnesoid X receptor signaling (AID 588526; calls by dose curve)
# Method in brief: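 Concentration-response titrations were fitted to the Hill equation for half-maximal inhibition and maximal response, with data normalised to 50 uM chenodeoxycholic acid and DMSO control wells. Cells: FXR-UAS-bla HEK293T, dialyzed FBS.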
# [7] = biological target: Glucocorticoid receptor (Homo sapiens) (UniProt P04150); experiment: qHTS assay for small molecule agonists of glucocorticoid receptor signaling (AID 588532; active means well fitted curve in the direction sought with a large enough effect in the signal ratio, with a control signal flat; the % refers to the signal ratio); conditions: HeLa MMTV-bla, beta-lactamase ratio, agonist, 18 h; stronger effect = higher value; percent of dexamethasone control, DMSO zero
# Method in brief: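 MMTV-bla HeLa, beta-lactamase reporter; medium with 1% charcoal/dextran-stripped FBS; cpds up to 92 uM, 18 h, 37 C; CCF4 readout 460/530 nm; Hill fit → EC50, efficacy vs 0.1 uM dexamethasone = 100%.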
# [8] = qHTS assay for small molecule antagonists of peroxisome proliferator-activated receptor delta signaling (AID 588535; active means well fitted inhibition curve with a large enough effect in the signal ratio, with a control signal flat, not every such curve was filed as active; the % refers to the signal ratio;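 on max response: cells co-treated with a PPAR-delta agonist as stimulator during compound exposure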); conditions: HEK293T PPARd-UAS-bla, beta-lactamase FRET ratio, 18 h; 460 nm channel
# Method in brief: (§2)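 Reporter: UAS-bla under PPAR-delta response element, HEK293T host. Medium: 2% charcoal/dextran FBS. Dosing: titration, 18 hrs, 37 C. Detection: CCF4, 2 hrs RT, 405 ex/460 and 530 em.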
# [9] = biological target: Peroxisome proliferator-activated receptor delta (Homo sapiens) (UniProt Q03181); experiment: as above
# Method in brief: as §2
# [10] = biological target: Peroxisome proliferator-activated receptor gamma (Homo sapiens) (UniProt P37231); experiment: qHTS assay for small molecule antagonists of peroxisome proliferator-activated receptor gamma signaling (AID 588537; active means well fitted inhibition curve with a large enough effect in the signal ratio, with a control signal flat, not every such curve was filed as active; the % refers to the signal ratio;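 further: reporter cells co-stimulated with 50 nM rosiglitazone agonist during compound treatment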)
# Method in brief: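 We seeded GeneBLAzer HEK293 reporter cells at 3000 per well, allowed 6-6.5 h attachment at 37 C, then co-treated with test compound titrations and 50 nM rosiglitazone overnight (16 h). Inhibition was quantified from 460/530 nm emission ratios.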
# [11] = biological target: Vitamin D3 receptor (Homo sapiens) (UniProt P11473); experiment: qHTS assay for small molecule antagonists of vitamin D receptor signaling (AID 588541; calls by dose curve;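 further: receptor activated by calcitriol during compound treatment; series mostly up to about 77 µM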)
# Method in brief: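 VDR-UAS-bla HEK293T cells (2000/well, 2% charcoal-stripped FBS) were treated with titrated compounds plus 1-alpha,25-dihydroxyvitamin D3 (50 nM or 3 nM final) for 16 h at 37 C. CCF4 beta-lactamase fluorescence was read; Hill fits gave IC50.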
# [12] = biological target: Vitamin D3 receptor (Homo sapiens) (UniProt P11473); experiment: qHTS assay for small molecule agonists of vitamin D receptor signaling (AID 588543; calls by dose curve)
# Method in brief: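 β-lactamase reporter, VDR-UAS-bla HEK293T, agonist mode. Cells plated 5 h at 37 °C, compound titration 16 h at 37 °C, CCF4 dye 2 h RT, ratio 460/530 nm. Hill fit → EC50, efficacy vs 50 nM 1α,25-(OH)2D3.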
# [13] = qHTS assay for small molecule agonists of retinoid X receptor alpha signaling (AID 588544; calls by dose curve); conditions: HEK293T RXRa-UAS-bla, beta-lactamase reporter, 18 h; 530 nm emission
# [14] = biological target: Retinoic acid receptor RXR-alpha (Homo sapiens) (UniProt P19793); experiment: as above
# [15] = biological target: Thyroid hormone receptor beta (Homo sapiens) (UniProt P10828); experiment: qHTS assay for small molecule agonists of thyroid hormone receptor beta signaling (AID 588545; calls by dose curve)
# Method in brief: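 HEK 293 TR-UAS-bla; agonist mode; 18 hrs, 37 C; CCF4, ex 405/em 460 and 530 nm; norm. T3 10 nM = 100%, DMSO = 0%; Hill fit → EC50, efficacy.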
# [16] = biological target: Thyroid hormone receptor beta (Homo sapiens) (UniProt P10828); experiment: qHTS assay for small molecule antagonists of thyroid hormone receptor beta signaling (AID 588547; active means well fitted inhibition curve with a large enough effect in the signal ratio, with a control signal flat, not every such curve was filed as active; the % refers to the signal ratio;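 further: cells stimulated with 0.4 nM T3 agonist during compound exposure; series mostly up to about 77 µM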); conditions: TR-UAS-bla HEK293, beta-lactamase ratio, antagonist mode, 18 h
# Method in brief: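 TR-UAS-bla GripTite HEK293 cells in 2% charcoal/dextran FBS medium were preincubated 4 h at 37 C, given compound (0.59 nM to 92 uM) plus 0.4 nM T3 (final) for 18 h, then CCF4 for 2 h at RT; Hill fit gave IC50.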
# [17] = biological target: Luciferin 4-monooxygenase (Photinus pyralis) (UniProt P08659); experiment: Biochemical firefly luciferase enzyme assay for NPC (AID 624030);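 further: purified P. pyralis luciferase at 10 nM with luciferin and ATP substrate; series mostly up to about 59 µM; nearly all actives have a fitted effect of over 70% in size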
# Method in brief: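 Counter-screen for direct inhibition of the luciferase enzyme by approved-drug library compounds, run at 10 nM enzyme in 50 mM Tris acetate (final). Luminescence was read within 5 min of enzyme-buffer addition and normalized to PTC124 versus DMSO (0%).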
# [18] = qHTS assay for small molecule agonists of the antioxidant response element (ARE) signaling pathway (AID 651741; active means well fitted activation curve with a large enough effect in the signal ratio; the % refers to the signal ratio; further: potency means the concentration at half of the fitted maximal effect)
# Method in brief: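 Compounds in DMSO are pinned onto HepG2 ARE-bla cells (2,000/well) that were preincubated 5 h; plates stay 16 h at 37 C, then beta-lactamase activity is detected with LiveBLAzer B/G substrate by fluorescence.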
# [19] = qHTS assay for small molecule activators of the p53 signaling pathway (AID 651743; active means well fitted activation curve with a large enough effect in the signal ratio, not every such curve was filed as active; the % refers to the signal ratio; further: series mostly up to about 92 µM); conditions: HCT-116 p53RE-bla, beta-lactamase FRET ratio, 16 h; stronger effect = higher value
# Method in brief: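 Cell-based beta-lactamase reporter (p53 response elements, HCT-116 background). After a 5-hour preincubation, cells received compound for 16 hours at 37 C; substrate development ran 2 hours at room temperature.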
# [20] = qHTS assay for environmental chemicals that activate the Aryl hydrocarbon Receptor (AhR) signaling pathway (AID 651777); conditions: 1A2-DRE human hepatoma cells, luciferase, 24 h; stronger effect = higher value; further: nearly all actives have a fitted effect of over 15% in size
# Method in brief: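 Human hepatoma 1A2-DRE cells, stably carrying a dioxin response element and CYP1A2 promoter driving luciferase, were exposed to compounds for 24 hr at 37 C and 5% CO2. Luciferase signal was then read after 30 min One-Glo at room temperature.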
# [21] = biological target: Peroxisome proliferator-activated receptor alpha (Homo sapiens) (UniProt Q07869); experiment: qHTS assay for small molecule agonists of the peroxisome proliferator-activated receptor alpha (PPARalpha) signaling pathway (AID 651778); conditions: PathHunter PPARalpha complementation, chemiluminescence, 6 h; stronger effect = higher value
# Method in brief: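 Cells plated at 2,000/well and held overnight at 37 C, 5% CO2, then compound added by pin tool for 6 hr; after PathHunter detection reagent and 60 min at room temperature, chemiluminescence from enzyme complementation was read.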
# [22] = qHTS assay for small molecule agonists of the antioxidant response element (ARE) signaling pathway measured by Nrf2-dependant transcriptional activity - cell viability counter screen (AID 720653; active means well fitted curve in the direction sought with a large enough effect in the repeat runs; an effect the other way counts as inactive or inconclusive); conditions: ARE-bla HepG2 viability, CellTiter-Glo ATP luminescence, 16 h; stronger effect = lower value
# Method in brief: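 ARE-bla HepG2 cells (2,000/well) rested 5 hrs at 37C/5% CO2, then exposed to compounds in DMSO for 16 hrs. Viability was read in the same wells as intracellular ATP by luminescence, 30 min at room temperature after reagent addition.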
# [23] = qHTS Assay for Identifying Gametocytocidal Compounds (AID 743244);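 further: actives lower the fluorescent signal which means gametocytes are killed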; conditions: P. falciparum 3D7 stage III-V gametocytes, alamarBlue, 72 h; max response: stronger effect = lower value
# Method in brief: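 Stage III–V gametocytes of P. falciparum 3D7 were seeded at 20,000 cells/well onto pre-dispensed compounds. After 72 h, 37 °C, 5% CO2, alamarBlue was added for another 24 h.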
# [24] = qHTS assay for cell viability of HEK293 cells (AID 743288); conditions: ATP luminescence (CellTiter-Glo), 18 h, stronger effect = lower value; further: nearly all actives have a fitted effect of over 50% in size
# Method in brief: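 Environmental chemicals tested in qHTS format against parental HEK293 cells; 18 h treatment, 37 C; read-out ATP luminescence (CellTiter-Glo), 30 min RT development.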
# [25] = qHTS assay for cell viability of the p53RE-bla HCT-116 cell line (AID 743292); further: nearly all actives have a fitted effect of over 55% in size
# Method in brief: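 CellSensor p53RE-bla HCT-116 cells, 4,000/well, preincubated 5 h at 37 C, then exposed to compounds in DMSO for 16 h at 37 C. Viability read as CellTiter-Glo luminescence (intracellular ATP) after 30 min at room temperature.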
# [26] = biological target: Nuclear receptor subfamily 1 group I member 2 (Rattus norvegicus) (UniProt Q9R1A7); experiment: qHTS assay for small molecule activators of the rat pregnane X receptor (rPXR) signaling pathway (AID 651751; call rule not given here); conditions: rPXR reporter cells, luciferase (One-Glo), 24 h
# Sequence of Rap guanine nucleotide exchange factor 3 (Homo sapiens) (O95398 whole entry, looked up): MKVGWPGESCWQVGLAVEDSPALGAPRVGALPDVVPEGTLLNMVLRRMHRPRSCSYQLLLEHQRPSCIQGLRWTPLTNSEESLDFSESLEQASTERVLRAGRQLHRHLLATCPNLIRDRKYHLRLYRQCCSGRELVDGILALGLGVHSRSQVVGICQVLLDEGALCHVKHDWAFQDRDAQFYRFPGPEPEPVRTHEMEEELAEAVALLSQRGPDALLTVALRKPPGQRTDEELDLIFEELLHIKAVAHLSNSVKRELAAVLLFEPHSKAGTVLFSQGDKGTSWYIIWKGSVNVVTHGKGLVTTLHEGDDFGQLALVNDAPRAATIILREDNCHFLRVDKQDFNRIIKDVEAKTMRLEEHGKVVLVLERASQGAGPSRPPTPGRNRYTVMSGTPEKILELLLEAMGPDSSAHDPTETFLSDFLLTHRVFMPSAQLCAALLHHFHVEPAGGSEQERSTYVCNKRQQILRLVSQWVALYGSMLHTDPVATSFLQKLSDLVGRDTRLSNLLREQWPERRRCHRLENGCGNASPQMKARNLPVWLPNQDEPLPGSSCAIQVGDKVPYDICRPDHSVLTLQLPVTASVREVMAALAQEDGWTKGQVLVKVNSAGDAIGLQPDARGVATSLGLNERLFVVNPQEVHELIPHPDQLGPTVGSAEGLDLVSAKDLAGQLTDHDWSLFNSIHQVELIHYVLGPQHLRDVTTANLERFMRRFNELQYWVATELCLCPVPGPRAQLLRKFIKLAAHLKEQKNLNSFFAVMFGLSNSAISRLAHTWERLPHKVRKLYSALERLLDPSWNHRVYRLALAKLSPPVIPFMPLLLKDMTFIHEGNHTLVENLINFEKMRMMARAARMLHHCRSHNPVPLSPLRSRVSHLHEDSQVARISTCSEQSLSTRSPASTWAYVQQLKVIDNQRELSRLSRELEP
# Sequence of Rap guanine nucleotide exchange factor 4 (Homo sapiens) (Q8WZA2 whole entry, looked up): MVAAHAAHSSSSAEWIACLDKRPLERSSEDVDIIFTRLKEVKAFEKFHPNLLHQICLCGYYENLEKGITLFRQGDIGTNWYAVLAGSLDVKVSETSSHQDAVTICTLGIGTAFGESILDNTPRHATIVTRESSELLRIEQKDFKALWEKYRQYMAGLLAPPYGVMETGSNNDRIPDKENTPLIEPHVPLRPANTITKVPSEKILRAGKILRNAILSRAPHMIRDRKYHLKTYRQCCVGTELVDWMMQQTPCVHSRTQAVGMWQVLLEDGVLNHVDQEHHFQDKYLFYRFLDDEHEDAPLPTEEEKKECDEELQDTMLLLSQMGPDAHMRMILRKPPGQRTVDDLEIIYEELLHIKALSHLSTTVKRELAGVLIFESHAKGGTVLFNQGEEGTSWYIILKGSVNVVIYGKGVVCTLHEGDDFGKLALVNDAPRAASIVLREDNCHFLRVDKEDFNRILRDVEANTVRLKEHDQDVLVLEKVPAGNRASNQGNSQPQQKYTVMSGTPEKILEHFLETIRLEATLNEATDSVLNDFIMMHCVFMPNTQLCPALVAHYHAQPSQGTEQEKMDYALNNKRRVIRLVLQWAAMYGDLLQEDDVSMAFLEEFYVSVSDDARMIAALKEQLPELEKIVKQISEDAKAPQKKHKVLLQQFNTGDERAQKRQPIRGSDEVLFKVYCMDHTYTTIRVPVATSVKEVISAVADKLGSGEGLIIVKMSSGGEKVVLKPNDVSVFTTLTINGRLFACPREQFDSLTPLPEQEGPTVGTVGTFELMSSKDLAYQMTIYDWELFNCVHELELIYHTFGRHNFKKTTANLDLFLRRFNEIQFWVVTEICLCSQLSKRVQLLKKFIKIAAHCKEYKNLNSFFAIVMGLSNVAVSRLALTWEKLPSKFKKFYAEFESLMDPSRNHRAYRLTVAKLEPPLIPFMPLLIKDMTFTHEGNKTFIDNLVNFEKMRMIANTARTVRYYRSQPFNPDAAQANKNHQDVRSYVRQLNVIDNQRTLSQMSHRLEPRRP
# Sequence of Thyroid hormone receptor beta (Homo sapiens) (P10828 whole entry, looked up): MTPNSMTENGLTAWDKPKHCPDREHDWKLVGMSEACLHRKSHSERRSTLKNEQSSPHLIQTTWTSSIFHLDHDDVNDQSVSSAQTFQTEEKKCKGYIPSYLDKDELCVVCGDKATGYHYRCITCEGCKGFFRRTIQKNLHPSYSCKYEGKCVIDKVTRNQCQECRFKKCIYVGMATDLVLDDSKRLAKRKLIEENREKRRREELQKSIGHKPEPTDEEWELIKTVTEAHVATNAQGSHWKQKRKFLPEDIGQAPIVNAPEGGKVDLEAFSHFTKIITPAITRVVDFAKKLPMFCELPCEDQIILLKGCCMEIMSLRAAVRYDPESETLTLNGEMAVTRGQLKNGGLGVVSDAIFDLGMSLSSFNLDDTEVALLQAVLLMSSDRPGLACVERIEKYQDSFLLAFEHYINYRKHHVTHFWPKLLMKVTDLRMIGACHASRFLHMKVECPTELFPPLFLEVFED
# Sequence of Vitamin D3 receptor (Homo sapiens) (P11473 whole entry, looked up): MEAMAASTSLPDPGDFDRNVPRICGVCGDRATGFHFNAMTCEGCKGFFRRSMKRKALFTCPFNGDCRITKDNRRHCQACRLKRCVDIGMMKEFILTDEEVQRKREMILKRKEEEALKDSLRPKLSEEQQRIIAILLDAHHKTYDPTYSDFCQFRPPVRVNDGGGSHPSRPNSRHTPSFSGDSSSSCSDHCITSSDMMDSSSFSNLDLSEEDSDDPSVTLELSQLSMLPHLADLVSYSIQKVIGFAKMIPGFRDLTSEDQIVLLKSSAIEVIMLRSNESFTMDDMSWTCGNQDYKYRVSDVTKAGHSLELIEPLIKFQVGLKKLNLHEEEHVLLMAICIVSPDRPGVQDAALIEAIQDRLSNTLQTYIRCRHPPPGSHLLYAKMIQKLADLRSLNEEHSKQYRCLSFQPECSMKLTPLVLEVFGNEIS
# Sequence of Bile acid receptor (Homo sapiens) (Q96RI1 whole entry, looked up): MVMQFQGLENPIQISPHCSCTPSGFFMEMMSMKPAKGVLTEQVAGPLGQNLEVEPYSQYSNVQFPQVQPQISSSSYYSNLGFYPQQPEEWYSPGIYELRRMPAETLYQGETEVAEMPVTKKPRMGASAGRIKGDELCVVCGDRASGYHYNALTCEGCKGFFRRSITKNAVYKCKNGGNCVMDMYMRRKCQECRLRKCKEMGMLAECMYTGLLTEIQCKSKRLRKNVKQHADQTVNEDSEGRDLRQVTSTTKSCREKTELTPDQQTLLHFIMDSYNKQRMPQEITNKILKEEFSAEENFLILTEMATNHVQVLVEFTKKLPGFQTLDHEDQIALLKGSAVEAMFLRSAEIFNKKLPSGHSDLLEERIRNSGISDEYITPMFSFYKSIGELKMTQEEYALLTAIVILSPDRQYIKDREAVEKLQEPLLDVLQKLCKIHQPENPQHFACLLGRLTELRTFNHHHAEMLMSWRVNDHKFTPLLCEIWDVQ
# Sequence of Luciferin 4-monooxygenase (Photinus pyralis) (P08659 whole entry, looked up): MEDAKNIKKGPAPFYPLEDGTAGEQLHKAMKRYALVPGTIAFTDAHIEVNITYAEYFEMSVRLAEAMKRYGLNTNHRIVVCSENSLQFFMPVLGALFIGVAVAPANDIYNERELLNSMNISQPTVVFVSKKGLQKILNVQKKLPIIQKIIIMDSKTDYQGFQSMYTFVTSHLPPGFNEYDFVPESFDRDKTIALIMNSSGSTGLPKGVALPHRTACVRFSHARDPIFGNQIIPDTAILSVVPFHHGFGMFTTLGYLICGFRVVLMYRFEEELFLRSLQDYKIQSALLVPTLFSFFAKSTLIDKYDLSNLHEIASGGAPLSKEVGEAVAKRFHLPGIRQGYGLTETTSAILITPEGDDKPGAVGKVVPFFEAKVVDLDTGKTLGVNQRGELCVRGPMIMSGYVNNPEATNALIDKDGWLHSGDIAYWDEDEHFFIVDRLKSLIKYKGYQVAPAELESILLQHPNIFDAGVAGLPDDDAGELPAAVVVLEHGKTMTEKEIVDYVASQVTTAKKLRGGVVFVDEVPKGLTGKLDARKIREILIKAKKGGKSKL
# Sequence of Glucocorticoid receptor (Homo sapiens) (P04150 whole entry, looked up): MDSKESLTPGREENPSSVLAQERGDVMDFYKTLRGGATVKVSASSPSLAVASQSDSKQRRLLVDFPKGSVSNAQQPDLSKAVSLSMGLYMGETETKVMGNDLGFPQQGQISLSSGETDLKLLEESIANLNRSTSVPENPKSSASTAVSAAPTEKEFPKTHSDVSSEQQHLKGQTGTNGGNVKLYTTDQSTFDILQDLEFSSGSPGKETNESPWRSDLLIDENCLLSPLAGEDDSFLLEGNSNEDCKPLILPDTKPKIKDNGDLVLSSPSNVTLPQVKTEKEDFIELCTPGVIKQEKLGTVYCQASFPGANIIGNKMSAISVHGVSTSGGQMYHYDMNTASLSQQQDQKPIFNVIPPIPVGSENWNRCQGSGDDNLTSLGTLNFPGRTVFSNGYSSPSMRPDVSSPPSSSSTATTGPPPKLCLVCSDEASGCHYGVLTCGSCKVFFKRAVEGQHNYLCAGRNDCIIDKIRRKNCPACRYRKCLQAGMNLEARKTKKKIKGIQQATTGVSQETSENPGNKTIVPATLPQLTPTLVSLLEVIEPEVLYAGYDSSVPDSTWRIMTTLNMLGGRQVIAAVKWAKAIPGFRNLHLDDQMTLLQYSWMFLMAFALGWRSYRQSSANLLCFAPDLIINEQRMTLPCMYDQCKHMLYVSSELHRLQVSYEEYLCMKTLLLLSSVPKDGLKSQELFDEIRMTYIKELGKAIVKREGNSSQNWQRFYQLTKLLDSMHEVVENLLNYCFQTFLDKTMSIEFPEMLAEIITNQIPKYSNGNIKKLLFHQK
structure (smiles),measurement,setting,value
COc1ccc(NC(=O)c2ccc(NC3=NC4CS(=O)(=O)CC4S3)cc2)cc1 (stereo not drawn),Potency,[1],inactive
same,activation,[2],"1.91% [at 17.1 µM, percent relative to cAMP agonist control] (inactive)"
same,Potency,[3],inactive
same,"activity change, negative = inhibition",[4],-1.99% [at 30.8 µM] (inactive)
Cc1nc(-c2cccc(NC(=O)Cc3ccccc3)c2)cs1,Potency,[1],inactive
same,activation,[2],"1.14% [at 17.1 µM, percent relative to cAMP agonist control] (inactive)"
same,Potency,[3],inactive
same,"activity change, negative = inhibition",[4],-17.6% [at 30.8 µM] (inactive)
same,activation,[5],2.08% [at 30.8 µM] (inactive)
CC(=O)Nc1ccc(C=NNc2ccc(S(=O)(=O)Nc3ccccc3C(=O)O)cc2[N+](=O)[O-])cc1,Potency,[1],inactive
same,activation,[2],"0.331% [at 17.1 µM, percent relative to cAMP agonist control] (inactive)"
same,Potency,[3],inactive
same,"activity change, negative = inhibition",[4],0.935% [at 30.8 µM] (inactive)
same,activation,[5],13.4% [at 30.8 µM] (inactive)
CC(C)(C)c1cc(NC(=O)COC(=O)c2ccc(O)cc2O)n(-c2ccccc2)n1,Potency,[1],inactive
same,activation,[2],"8.65% [at 17.1 µM, percent relative to cAMP agonist control] (inactive)"
same,Potency,[3],inactive
same,"activity change, negative = inhibition",[4],-16.3% [at 30.8 µM] (inactive)
Cc1ccc2[nH]cc(C(c3ccccc3)c3ccc(C)s3)c2c1 (stereo not drawn),Potency,[1],inactive
same,Potency,[2],inactive
same,Potency,[3],inactive
same,Potency,[4],inactive
same,Potency,[5],inactive
CN1/C(=C\C=C2/SC(=S)NC2=O)C(C)(C)c2ccccc21,Potency,[1],79.4 µM (active)
same,Potency,[2],79.4 µM (active)
same,Potency,[3],7.57 µM (active)
same,Potency,[4],inactive
same,Potency,[5],70.8 µM (active)
CCCOC(=O)c1cc(O)c(O)c(O)c1,outcome,[6],inactive
same,activation,[7],-7.56% (inactive)
same,max response,[8],51.1%
same,outcome,[9],inactive
same,outcome,[10],inactive
same,outcome,[11],inactive
same,outcome,[12],inactive
same,max response,[13],14.7%
same,outcome,[14],inactive
same,outcome,[15],inactive
same,activity change % (negative = inhibition),[16],5.53% (inactive)
same,Potency,[17],inactive
same,Potency,[18],9.69 µM (active)
same,activation,[19],-0.803% (inactive)
same,activation,[20],4.88% (inactive)
same,max response,[21],0.0423% (inactive)
same,max response,[22],-15.7% (inactive)
same,max response,[23],14.7% (inactive)
same,max response,[24],-23.3% (inactive)
same,outcome,[25],inactive
same,max response,[26],-2.93% (inactive)
COC(=O)c1cc2sc(C)cc2n1Cc1cccc(OC)c1,Potency,[1],inactive
same,Potency,[2],inactive
same,Potency,[3],inactive
same,Potency,[4],inactive
same,Potency,[5],inactive
Cc1nc(SCC(=O)N2CCCCCC2)[nH]c(=O)c1C,Potency,[1],inactive
same,Potency,[2],inactive
same,Potency,[3],inactive
same,Potency,[4],inactive
Cn1c(=O)c2nc(SCC(=O)Nc3ccc(Cl)c(Cl)c3)n(C)c2n(C)c1=O,Potency,[1],inactive
same,Potency,[2],inactive
same,outcome,[3],inactive [at 12.7 µM]
same,Potency,[4],inactive
same,Potency,[5],inactive
